Experimental findings from the supplement of paper PMC7695840 are described below.

The structures appear in SMILES notation.

In assay [1] the test system is Staphylococcus aureus MW2 delta-mecA (mecA-). As to the kind of experiment: normalized GFP fluorescence (growth of mecA- strain) (fraction of control range); higher = more growth of mecA- strain. The settings on record: compound concentration: 150 uM; cefoxitin: subinhibitory; fluorescent label: GFP. The method in brief: (§1)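 Pre-induced S. aureus MW2 mecA+ (DsRed) and ΔmecA (GFP) cells were mixed 1:1 in LB with a daily-set subinhibitory cefoxitin dose. They were dispensed at 5 µL/well onto 150 μM compound (1.5% DMSO) in 1536-well plates, single replicate. Growth was 20 h at 37 °C, 90% humidity, unshaken, and DsRed (540/590) and GFP (485/520) were then read. Each channel was scaled per plate between the medians of the single-strain controls. Plates with high No Treatment ratios and rows with DsRed/GFP >10 were excluded.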

In assay [2] the test system is Staphylococcus aureus MW2 (mecA+). The experiment in a line: normalized DsRed fluorescence (growth of mecA+ strain) (fraction of control range); higher = more growth of mecA+ strain. As to conditions: compound concentration: 150 uM; cefoxitin: subinhibitory; fluorescent label: DsRed. The essentials:
as §1

On to `OCCN1C[C@H](O)[C@@H](O)[C@H](O)[C@H]1CO`, for which the “normalized GFP fluorescence” value in assay [1] came to 0.514. Moreover, the “normalized DsRed fluorescence” value in assay [2] worked out at 0.724.
As to `CCN(CC)CCNC(=O)c1cc(Cl)c(N)cc1OC`, the “normalized GFP fluorescence” value in assay [1] was 0.639. Besides, the “normalized DsRed fluorescence” value in assay [2] worked out at 0.756.
With `COc1ccccc1OCC(O)COC(N)=O` (stereo unspecified), the “normalized GFP fluorescence” value in assay [1] worked out at 0.207. In addition, the “normalized DsRed fluorescence” value in assay [2] came to 0.692.
On to `CCCCC1C(=O)N(c2ccccc2)N(c2ccccc2)C1=O` [Phenylbutazone (Butazolidin, Butatron)], for which the “normalized GFP fluorescence” value in assay [1] was 0.207. In addition, in assay [2], the “normalized DsRed fluorescence” value worked out at 0.436.
With `CN1C(C(=O)Nc2ccccn2)=C(O)c2ccccc2S1(=O)=O` [Piroxicam (Feldene)], the “normalized GFP fluorescence” value in assay [1] turned out to be 0.0173. Also, the “normalized DsRed fluorescence” value in assay [2] turned out to be 0.661.
Take `COc1ccc(OC)c(C(O)CNC(=O)CN)c1` (stereo unspecified): the “normalized GFP fluorescence” value in assay [1] turned out to be 0.301. In addition, the “normalized DsRed fluorescence” value in assay [2] amounted to 0.764.
As for `Oc1ccc(C2CNCCc3c2cc(O)c(O)c3Cl)cc1` (stereo unspecified), the “normalized GFP fluorescence” value in assay [1] came to 0.582. For the same molecule, the “normalized DsRed fluorescence” value in assay [2] came to 0.979.
The matching figures for `O=C(CCBr)N1CCN(C(=O)CCBr)CC1`: 0.631 and 0.794.
The matching figures for `COc1ccc2c(c1)c(CC(=O)O)c(C)n2C(=O)c1ccc(Cl)cc1`: -0.013 and 0.261.
Consider `CN(C)CCOc1ccc(/C(=C(/CCCl)c2ccccc2)c2ccccc2)cc1`, for which the “normalized GFP fluorescence” value in assay [1] came to 0.000588. In addition, in assay [2], the “normalized DsRed fluorescence” value was determined as 0.0394.
For `CN(C)CCc1c[nH]c2ccc(Cn3cncn3)cc12`, the “normalized GFP fluorescence” value in assay [1] worked out at 0.425. In addition, the “normalized DsRed fluorescence” value in assay [2] was found to be 0.751.
The corresponding values for `CN(C/C=C/c1ccccc1)Cc1cccc2ccccc12` are 0.0944 and 1.02.
On to `COc1cc2nccc(Oc3ccc(NC(=O)NC4CC4)c(Cl)c3)c2cc1C(N)=O` [E7080 (Lenvatinib)], for which the “normalized GFP fluorescence” value in assay [1] is 0.528. In addition, the “normalized DsRed fluorescence” value in assay [2] was determined as 0.638.
The matching figures for `NC(=O)[C@@H]1CCCN1C(=O)[C@H](Cc1c[nH]cn1)NC(=O)[C@@H]1CCC(=O)N1`: 0.621 and 0.766.
The corresponding values for `O=S(=O)(O)CCS` are 0.0478 and 0.565.
The corresponding values for `NS(=O)(=O)c1cc(Cl)c(Cl)c(S(N)(=O)=O)c1` [Dichlorphenamide (Diclofenamide)] are 0.31 and 0.653.
`Nc1ccc(C(=O)O)cc1`: the “normalized GFP fluorescence” value in assay [1] was found to be 0.617. In addition, the “normalized DsRed fluorescence” value in assay [2] was determined as 0.958.
With `CC(COc1ccccc1)N(CCCl)Cc1ccccc1` (stereo unspecified), the “normalized GFP fluorescence” value in assay [1] is 0.632. The “normalized DsRed fluorescence” value in assay [2] was 0.449.
The matching figures for `CN1CCN(C2=Nc3ccccc3Oc3ccc(Cl)cc32)CC1`: 0.35 and 1.01.
Regarding `O=C1O[C@H]([C@@H](O)CO)C(O)=C1O`, the “normalized GFP fluorescence” value in assay [1] worked out at 0.78. In addition, the “normalized DsRed fluorescence” value in assay [2] is 0.485.
The matching figures for `C#CCN[C@@H]1CCc2ccccc21`: 0.911 and 0.693.
The corresponding values for `Cn1cnc([N+](=O)[O-])c1Sc1ncnc2[nH]cnc12` are 0.269 and 1.03.
The matching figures for `CN1CCN2c3ncccc3Cc3ccccc3C2C1` (stereo unspecified) [Mirtazapine (Remeron, Avanza)]: 0.214 and 1.07.
Take `CC(C)(C)C(=O)OCOP(=O)(COCCn1cnc2c(N)ncnc21)OCOC(=O)C(C)(C)C` [Adefovir Dipivoxil (Preveon, Hepsera)]: in assay [1], the “normalized GFP fluorescence” value amounted to 0.38. The “normalized DsRed fluorescence” value in assay [2] came to 0.712.
The matching figures for `C[N+](C)(C)CCOC(N)=O`: 0.245 and 0.816.
The matching figures for `Cc1oncc1C(=O)Nc1ccc(C(F)(F)F)cc1`: 0.0504 and 1.25.
Take `COc1cc(Nc2ncc(F)c(Nc3ccc4c(n3)N(COP(=O)(O)O)C(=O)C(C)(C)O4)n2)cc(OC)c1OC`: in assay [1], the “normalized GFP fluorescence” value was 0.774. In addition, the “normalized DsRed fluorescence” value in assay [2] was determined as 0.602.
With `CC(C)OC(=O)C(C)(C)Oc1ccc(C(=O)c2ccc(Cl)cc2)cc1`, the “normalized GFP fluorescence” value in assay [1] stood at 0.203. The “normalized DsRed fluorescence” value in assay [2] came out at 0.698.
In the case of `O=C(O)Cc1ccccc1Nc1c(Cl)cccc1Cl` [Diclofenac], the “normalized GFP fluorescence” value in assay [1] was 0.0393. Besides, the “normalized DsRed fluorescence” value in assay [2] is 0.175.
The matching figures for `COC(=O)[C@@H]1[C@H]2C[C@H]3c4[nH]c5ccccc5c4CCN3C[C@@H]2CC[C@@H]1O`: 0.259 and 0.809.
The matching figures for `COc1cc(C(=O)NS(=O)(=O)c2ccccc2C)ccc1Cc1cn(C)c2ccc(NC(=O)OC3CCCC3)cc12` [Zafirlukast (Accolate)]: -0.00168 and 0.0292.
The matching figures for `CCOC(=O)C1=C[C@]2(CC)CCCN3CCc4c(n1c1ccccc41)[C@@H]32`: 0.593 and 0.554.
Take `CCCCC1C(=O)N(c2ccccc2)N(c2ccc(O)cc2)C1=O` (stereo unspecified): the “normalized GFP fluorescence” value in assay [1] is -0.0111. Further, in assay [2], the “normalized DsRed fluorescence” value is 0.377.
With `O=C(NCCO[N+](=O)[O-])c1cccnc1` [Nicorandil (Ikorel)], the “normalized GFP fluorescence” value in assay [1] is 0.624. Besides, the “normalized DsRed fluorescence” value in assay [2] worked out at 0.986.
Regarding `CCN(CC)C(=O)c1cccc(C)c1`, the “normalized GFP fluorescence” value in assay [1] stood at 0.46. In addition, the “normalized DsRed fluorescence” value in assay [2] was determined as 1.18.
The matching figures for `CCOC(=O)[C@H](CCc1ccccc1)N[C@@H](C)C(=O)N1Cc2ccccc2C[C@H]1C(=O)O`: 0.324 and 0.737.
The matching figures for `Cc1nccn1CC1CCc2c(c3ccccc3n2C)C1=O` (stereo unspecified): 0.319 and 0.626.
For `CCOC(=O)C(C)(C)Oc1ccc(Cl)cc1`, the “normalized GFP fluorescence” value in assay [1] was found to be 0.258. For the same molecule, in assay [2], the “normalized DsRed fluorescence” value amounted to 0.633.
The corresponding values for `CCN1CCCC1CNC(=O)c1cc(S(N)(=O)=O)ccc1OC` (stereo unspecified) are 0.362 and 0.764.
For `CC(O)(CC(=O)O)CC(=O)O`, the “normalized GFP fluorescence” value in assay [1] was determined as 0.226. Further, in assay [2], the “normalized DsRed fluorescence” value was determined as 0.945.
The matching figures for `COc1ccc2c3c1O[C@H]1C[C@@H](O)C=C[C@@]31CCN(C)C2`: 0.508 and 0.677.
Take `O=NN(CCCl)C(=O)NCCCl`: the “normalized GFP fluorescence” value in assay [1] is 0.549. Besides, the “normalized DsRed fluorescence” value in assay [2] was 0.898.
Take `CNCCc1ccccn1`: the “normalized GFP fluorescence” value in assay [1] was found to be 0.393. Further, in assay [2], the “normalized DsRed fluorescence” value came to 0.969.
